About 83,000 compounds went through this panel and 20% of them were active in at least one assay; those are over-represented in the sample as a whole.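 Single-dose data. Exposure time 48 hours. Values below 10 considered active.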 Unmarked numbers belong to inactive results. Activity calls are given as the source filed them.
Assays:
Assay in all cases: NCI-60 one-dose screen, 48 h (100 = growth as untreated, 0 = no growth, -100 = all killed)
SK-MEL-2 melanoma = conditions: 10 µM unless noted
SN12C renal = conditions: 10 µM unless noted
UO-31 renal = conditions: 10 µM unless noted
TK-10 renal = conditions: 10 µM unless noted
ACHN renal = conditions: 10 µM unless noted
CAKI-1 renal = conditions: 10 µM unless noted
CCRF-CEM leukemia = conditions: 10 µM unless noted
MOLT-4 leukemia = conditions: 10 µM unless noted
SR leukemia = conditions: 10 µM unless noted
RPMI-8226 leukemia = conditions: 10 µM
OVCAR-8 ovarian = conditions: 10 µM unless noted
OVCAR-5 ovarian = conditions: 10 µM unless noted
OVCAR-4 ovarian = conditions: 10 µM unless noted
IGROV1 ovarian = conditions: 10 µM unless noted
OVCAR-3 ovarian = conditions: 10 µM unless noted
HS 578T breast = conditions: 10 µM unless noted
NCI/ADR-RES ovarian = conditions: 10 µM unless noted
A498 renal = conditions: 10 µM unless noted
SK-OV-3 ovarian = conditions: 10 µM

Row | SMILES | growth (SK-MEL-2 melanoma) | growth (SN12C renal) | growth (UO-31 renal) | growth (TK-10 renal) | growth (ACHN renal) | growth (CAKI-1 renal) | growth (CCRF-CEM leukemia) | growth (MOLT-4 leukemia) | growth (SR leukemia) | growth (RPMI-8226 leukemia) | growth (OVCAR-8 ovarian) | growth (OVCAR-5 ovarian) | growth (OVCAR-4 ovarian) | growth (IGROV1 ovarian) | growth (OVCAR-3 ovarian) | growth (HS 578T breast) | growth (NCI/ADR-RES ovarian) | growth (A498 renal) [%] | growth (SK-OV-3 ovarian)
1 | O=C1Nc2ccc(Cl)cc2/C1=N/N=C(c1ccccc1)c1ccccc1 | 103% | 93.7% | 63.9% | 111% | 87.5% | 63% | 92.7% | 93.3% | 101% | 92.9% | 96% | 96.2% | 85.8% | 77.4% | 105% | 97.3% | 98% |  | 
2 | Nc1nc(N)c(C=Nc2ccc(Br)cc2)c(Nc2ccc(Br)cc2)n1 | 108% | 99.2% | 75.2% | 127% | 73.3% |  | 81.1% | 64.7% | 64.2% | 113% | 87.3% | 79.3% | 107% | 86.3% | 149% | 80.8% | 77.6% | 83.1 | 104%
3 | COc1ccc(/C=N/NC(=O)c2cnn3c2NC(c2ccccc2)C3)cc1OC1CCCC1 (stereo not drawn) | 107% | 90.7% | 80.1% | 109% | 95.3% | 77.8% | 90.7% | 69.1% | 47.2% |  | 85% | 101% | 76.5% | 101% | 106% | 88% | 92.7% |  | 
4 | COc1nc2c(cc1S(=O)(=O)c1ccccc1)CCc1c-2cnn1-c1cccc(Cl)c1 | 88.9% | 77.4% | -15.6% (active) | 94.2% | 68.3% | 63.5% | 70.4% | 66.1% | 47.4% | 56.6% | 81.8% | 80.1% | 87% | 94.9% | 93.7% | 102% | 89.7% |  | 83.2%
5 | C[C@]1(CO)C[C@@H](O)C[C@]2(C)[C@@H]1CC[C@@]13C[C@@H]4[C@@H](C[C@H]12)[C@]4(C)C3 | 102% | 99.1% | 83.9% | 103% | 97.7% | 89.5% | 116% | 108% | 118% | 114% | 105% | 97.6% | 104% | 106% | 113% | 102% | 105% |  | 
6 | COc1cc(-c2nc(Nc3nc4ccccc4[nH]3)nc(N)c2C#N)cc(OC)c1OC | 59.2% | 92.8% | 69.9% | 80.6% | 61.7% | 56.9% | 70.1% |  |  | 69.8% | 79.6% | 101% | 72.8% | 43% | 15.1% |  | 97.9% |  | 52.6%
7 | Nc1nc2c(s1)CCc1c-2c(Br)n(Cc2ccccc2)c1Br | 99.7% | 87.7% | 72.9% | 88.1% | 19.4% | 81.5% |  | 11% | 20.8% | 51.7% | 74.3% | 105% | 81.8% | 104% | 52.5% | 96.9% |  |  | 108%
8 | N#Cc1c(-c2cccc(F)c2)cc(-c2ccc(Br)s2)[nH]c1=O | 60% | 92.4% | 74.1% | 108% | 91.9% | 49.8% | 90.7% | 82.6% | 40.7% | 73.9% | 83.3% | 102% | 92% | 67.3% | 39.5% | 69% | 44.7% |  | 
9 | COc1ccc(/C=N/OCC(O)CNCc2ccccc2)cc1OC1CCCC1 (stereo not drawn) | 115% | 99.9% | 69.2% | 103% | 99.6% | 84% | 113% | 101% | 87% | 98.3% | 104% | 101% | 91.2% | 95.7% | 104% | 111% | 104% |  | 
10 | CCOC(=O)C(CC(c1ccccc1)N1CCCCC1)[N+](=O)[O-] (stereo not drawn) | 88.5% | 76.9% | 46.2% | 112% | 72.6% |  | 49.5% | 63.7% | 77.7% | 57.9% | 87.1% | 104% | 96.5% | 76.3% | 53.3% | 98.6% | 61.4% | 88.4 | 97.7%
11 | Brc1ccccc1Nc1ccc2nnc(-c3ccncc3)n2n1 | 98% | 101% | 82.1% | 114% | 97% | 87.1% | 85% | 92.6% | 61.7% | 91.1% | 100% | 101% | 104% | 93.6% | 103% | 109% | 99.8% |  | 102%
12 | COc1cc(/C=N/NC(=O)c2cnn3c2NC(c2ccccc2)C3)cc(OC)c1OC (stereo not drawn) | 47.6% | 87.4% | 68.9% | 85.7% | 80.2% | 42.1% | 79.7% | 80.5% | 47.6% |  | 90.7% | 87.2% | 82.5% | 54.7% | 10.4% | 65.2% | 82.9% |  | 
13 | COC(=O)c1c2c(c(C)[n+]([O-])c1C)C(=O)C=C(NCc1ccc(F)c(Cl)c1)C2=O | -42.8% (active) | -85.7% (active) | -49.5% (active) | 21.2% | -38.4% (active) | -16.1% (active) | -2.7% (active) | -35.6% (active) | -1.19% (active) | -32.7% (active) | -21.2% (active) | -91.8% (active) |  | -55.2% (active) | -41.4% (active) | -24.2% (active) | -18.6% (active) |  | 
14 | O=C1c2[nH]cc(CN[C@@H]3CCCN3)c2C(=O)c2c1c(O)c1ccccc1c2O | -17.3% (active) | -32% (active) | -31.1% (active) | -89.3% (active) | -92.8% (active) | -18.4% (active) | -85.6% (active) | -84.7% (active) | -69.6% (active) | -55.5% (active) | -92% (active) | -95% (active) |  | -83% (active) | -95.9% (active) | -50% (active) |  |  | -100% (active)
15 | COc1ccc(/C=N/NC(=O)c2cnn(CC(O)Cc3ccccc3)c2N)cc1OC1CCCC1 (stereo not drawn) | 108% | 95.4% | 92.1% | 99.4% | 87.5% | 77.9% | 70.9% | 66.6% | 88.7% | 55.4% | 78.6% | 102% | 75.8% | 105% | 102% | 79% | 88.3% |  | 
16 | COC(=O)c1c2c(c(C)[n+]([O-])c1C)C(=O)C(NCc1ccc(O)cc1)=CC2=O | -12.5% (active) | -89.9% (active) | 6.95% (active) | 74.1% | 8.06% (active) | 7.36% (active) |  | -1.35% (active) | 11.1% | -2.15% (active) | 5.26% (active) | -17% (active) | -97.4% (active) | -45% (active) | -33.1% (active) | -22.5% (active) | -6.46% (active) |  | 
17 | COc1ccc(/C=C2\SC(=O)N(CN3CCN(c4cc5c(cc4F)c(=O)c(C(=O)O)cn5C4CC4)CC3)C2=O)cc1 | 101% | 108% | 80.2% | 104% | 111% | 94.1% | 111% | 116% | 102% | 99.9% | 98.5% | 108% | 104% | 113% | 110% | 108% | 103% |  | 
18 | Cc1nn(CC(=O)O)c2c1C(=O)CC(C)(C)C2 | 113% | 101% | 74% | 89.9% | 126% | 97.4% | 99.6% | 81.1% | 89.1% | 99.2% | 104% | 91.2% | 101% | 94.1% | 110% | 102% | 99.5% |  | 101%

Source: PubChem BioAssay (NCI)
